According to publication PMC12136788:
Numbering of substitutions follows the chain as printed. Over roughly 5,800 sequences, “enrichment r” has its median near 0.54; the highest 2% begin near 16. Only a selection was taken, and the highest values are over-represented in it overall.

B1: chr10:99876058:99876159:-|3pUTR|ENSG00000107554|msi1|FALSE|bound_elsewhere (ssRNA)
RNA: GGGAGUUCUACAGUCCGACGAUCUUGAGCCUAAUGGAAGACUGGAUGUCUUUCUUCUUCAUCCAAGCACCCUAAUGACUGUUUAGUUACAUCCAUAGAUGCAGACAACAUAACACCUGUGACUUACUUGAAUUGGGAUAAGCCCAACAGAGGAUUGAGCAUCA
B2: ENSG00000107021:stop:overlap|stop_codon|ENSG00000107021|stop_codon|NA|stop_codon (ssRNA)
RNA: GGGAGUUCUACAGUCCGACGAUCACCCCAUCACAGAUGUCUGCCAGAUCCUGCAGAAAGCCAAGGAGCUCCAAGACUCAAAGUAGCCCGGCGGCAAGAGGCCCAUGUUCCGGAGAGAAGCCUCCCGACCCUGUGCCCUGGCUCCAACAGAGGAUUGAGCAUCA
B3: ENSG00000136451:be:win_2701|3pUTR|ENSG00000136451|bound_else_gene|NA|bound_elsewhere_windowed (ssRNA)
RNA: GGGAGUUCUACAGUCCGACGAUCUGUAAAUAUGGACAUCACUUUUUUUUUCUUUGAGAAAACACUUGUAUCAGCUUUGUGGUGUUUUCAGGGAGACAGCUGUCUGCAUUCCCUGUAGAAACCCAGCAAUGAUUAUGCACGUUGCAACAGAGGAUUGAGCAUCA
B4: chr8:73046310:73046411:+|3pUTR|ENSG00000147601|msi1|total|mutant (ssRNA)
RNA: GGGAGUUCUACAGUCCGACGAUCUUGUAUUCUUUAAGAACCUUAUUUUGAUAAAAUGUAAAUUUGUUGAACCCUGCCACAUUCCGUAUCCCCACCCCCAAAUCCUGUUCCAAUGAAAAAAUUAAAACCUGAUACGAAAAAAAACAACAGAGGAUUGAGCAUCA
B5: chr4:70820284:70820384:-|3pUTR|ENSG00000132463|msi1_unk|FALSE|overlapping (ssRNA)
RNA: GGGAGUUCUACAGUCCGACGAUCUGAACUGGUAUGGUUUGGCAGAAUAGUUUUAAAUUUUGCUGUAUUUGAUUACUUAGAGAUAGGAAUUUUUAAAAAUCAAAACAAAAAAUACCACAGCUUAGUGUAAAUGACAAUUUGGCGCAACAGAGGAUUGAGCAUCA
B6: chr8:25429562:25429664:-|3pUTR|ENSG00000104756|unk|total|mutant (ssRNA)
RNA: GGGAGUUCUACAGUCCGACGAUCAGAAAAGCACUCAUUUAACCGAUGCCGGGAAACCCGAUAUUGCUGCCUUUUGAAUGGGGCCGGGGGGUUUACCUGGUUUUAUGACCAGGCACCGUAUCUAUUAUAUUUGCUUUUAAACCGCAACAGAGGAUUGAGCAUCA
B7: ENSG00000152661:stop:overlap|stop_codon|ENSG00000152661|stop_codon|NA|stop_codon (ssRNA)
RNA: GGGAGUUCUACAGUCCGACGAUCCUUCAAGCAGAGCCAGCAGUCGUGCCAGCAGCAGACCUCGGCCUGAUGACCUGGAGAUCUAGAUACAGGCUUGAAAGCAUCAAGAUUCCACUCAAUUGUGGAGAAGAAAAAAGGUGCUGUCAACAGAGGAUUGAGCAUCA
B8: chr5:116443554:116446612:-|three_prime_utr|ENSG00000092421|control|control|control (ssRNA)
RNA: GGGAGUUCUACAGUCCGACGAUCCCGCCAGUGUUACAGCUUUCUGUUGCAGCAGAUAAAUGCCAUGUUGGGCAACUAUGUCAUAGAUUUCUGCUCCUCCUCUCUUUUAAUGAAAUAACGUGACCGUUAACGCAAGUAACUCUUCAACAGAGGAUUGAGCAUCA
B9: chr12:50748518:50748596:+|3pUTR|ENSG00000066084|msi1_unk|FALSE|overlapping (ssRNA)
RNA: GGGAGUUCUACAGUCCGACGAUCUCAAAUUCAAACUACAGUACUGUGUAAUUAUGUAUAAAGUUUUUUUAUUUAUUUGAAGUUAGACUAGAUAUACGUUUUUAAAUUUAACAUCUGGCUGGACAGUGUUCUAUUAACUCAUUGCAACAGAGGAUUGAGCAUCA
B10: chr20:59325757:59325866:+|3pUTR|ENSG00000124205|unk|total|mutant (ssRNA)
RNA: GGGAGUUCUACAGUCCGACGAUCUUAUGUGGAUCUGUUCAAAGCCGUCACUGUAUAUACGUACCGAGAGGCCGACCGGCCGGCCGAUUUUAAAUUGCAUUCUGAAUACAAACUCAUACUCCUCCGAGCUUGAAUUACAUUUUUCAACAGAGGAUUGAGCAUCA
B11: chr5:159157431:159157536:-|3pUTR|ENSG00000145860|unk|total|mutant (ssRNA)
RNA: GGGAGUUCUACAGUCCGACGAUCCAAAAAGUGUUUUUCAGACCUCGGUAUUCCUAAUGUGGGAUGUGACUUUAUUUUAUUUUCCGCCGCAAAUUUGGAUGCCGACUGACAGACACCGCUGAAUGUCUUAAUAAAUUUAAAUUUCAACAGAGGAUUGAGCAUCA
B12: chr18:9400975:9401076:+|3pUTR|ENSG00000128791|msi1|total|mutant (ssRNA)
RNA: GGGAGUUCUACAGUCCGACGAUCUAUAAAAACCGAUAAUGCUCUUGGACACAUUUUGUAUUAUUCAUGAUCUGAACCGCCGUCCGUUAAAAGAUCAUUUGUAAUAUUAUGAUCAACUGUUAUAAAUUAAGGUCUUAAUACCUUCAACAGAGGAUUGAGCAUCA
B13: chr8:140515610:140515764:+|3pUTR|ENSG00000104472|unk|FALSE|unique (ssRNA)
RNA: GGGAGUUCUACAGUCCGACGAUCUUUUGGAAUCAGUUCUUAUAAACAGCUCGAUUCAGUUUUAGCUAAAUUUAUAGUUUAGGUAGUAUGUUACAUUUGAAUUUUUGUCUUAAGAAAAGUUGACUGUUCAGAUAUUUUUCUACUCAACAGAGGAUUGAGCAUCA
B14: ENSG00000124766:be:win_3651|3pUTR|ENSG00000124766|bound_else_gene|NA|bound_elsewhere_windowed (ssRNA)
RNA: GGGAGUUCUACAGUCCGACGAUCUCGCUAAAUAUAAUUGUUUUAGUCUUAUGGCAUGAUGAUAGCAUAUGUGUUCAGGUUUAUAGCUGUUGUGUUUAAAAAUUGAAAAAAGUGGAAAACAUCUUUGUACAUUUAAGUCUGUAUCAACAGAGGAUUGAGCAUCA
B15: chr4:42087128:42087229:+|3pUTR|ENSG00000014824|msi1|FALSE|unique (ssRNA)
RNA: GGGAGUUCUACAGUCCGACGAUCAUUUUGUAUAAUAUAGUUCAUACUGUGUCUGUGAGUUUCUUCAGUUACAAAUGGGCAUUUAGUAUAGUUAUAUUGACUAUAACAUGUAAGUAAAUAGCUUUCUACUGACCCUAAGUUAUCCAACAGAGGAUUGAGCAUCA
B16: chr20:59325757:59325866:+|3pUTR|ENSG00000124205|unk|FALSE|unique (ssRNA)
RNA: GGGAGUUCUACAGUCCGACGAUCUUAUGUGGAUCUGUUCAAAGUAGUCACUGUAUAUACGUAUAGAGAGGUAGAUAGGUAGGUAGAUUUUAAAUUGCAUUCUGAAUACAAACUCAUACUCCUUAGAGCUUGAAUUACAUUUUUCAACAGAGGAUUGAGCAUCA
B17: chr8:140515610:140515764:+|3pUTR|ENSG00000104472|unk|total|mutant (ssRNA)
RNA: B13 RNA with U62C, A63C, U74C, A75C, U79C, A80C, U83C, A84C
B18: chr18:9400975:9401076:+|3pUTR|ENSG00000128791|msi1|FALSE|unique (ssRNA)
RNA: B12 RNA with C32U, C33A, C76U, C77A, C79U, C80A, C83U, C84A
B19: chr5:159157431:159157536:-|3pUTR|ENSG00000145860|unk|FALSE|bound_elsewhere (ssRNA)
RNA: B11 RNA with C83U, C84A, C86U, C87A, C101U, C102A, C115U, C116A
B20: chr9:74692981:74693082:+|3pUTR|ENSG00000198963|unk|FALSE|unique (ssRNA)
RNA: GGGAGUUCUACAGUCCGACGAUCUUUUAUAUUACUUUAGAAUGUAAUAGGUUUUUGUCCUUAUUUUAUGUCCUGUAAAUUAUUAGUUCAAUACUGUUAGCAUUCCCGGAUAAUGCACACAUGAUUUCUGAAUGUUUUCUGUAACAACAGAGGAUUGAGCAUCA
B21: chr5:14398947:14399058:+|CDS|ENSG00000038382|unk|total|mutant (ssRNA)
RNA: GGGAGUUCUACAGUCCGACGAUCCCCAAAAACCUUAAUUCGAAAGGGUCGAGAACGGCAUCUCUUCCUUUUUGAAAUGUCCUCCGUAUUCCGUAAAGAAGUGAAAGAUUCCAGUGGGAGAAGCAAGUACCUUUAUAAAAGCAACAACAGAGGAUUGAGCAUCA
B22: chr1:206903316:206905147:-|three_prime_utr|ENSG00000162894|control|control|control (ssRNA)
RNA: GGGAGUUCUACAGUCCGACGAUCUCUGUGCCCUGAGCAUGGCUCUGCCCCCAGGUCGUCUUGCACACCUUGGCAGCCCCCUGUAGUUGACAGGUAAGCUGUAGGCAUGUAGAGCAAUUGUCCCAAUGCCACUUGCUUCCUUUCCAACAGAGGAUUGAGCAUCA

These binders were tested against MSI1 full-length (mouse, UniProt Q61474 1-362) (assay: nsRBNS (natural sequence RNA bind-n-seq); RBNS binding buffer (assumed for nsRBNS): 25 mM Tris pH 7.5, 150 mM KCl, 3 mM MgCl2, 0.01% Triton X-100, 500 ug/ml BSA, 20 U/ml SUPERase-In, 4 C; UNK is unkempt and MSI1 is Musashi-1; names of the RNAs are library labels; protein concentration not given here; high values mean tight binding).
Chain of MSI1 full-length (Q61474 whole entry): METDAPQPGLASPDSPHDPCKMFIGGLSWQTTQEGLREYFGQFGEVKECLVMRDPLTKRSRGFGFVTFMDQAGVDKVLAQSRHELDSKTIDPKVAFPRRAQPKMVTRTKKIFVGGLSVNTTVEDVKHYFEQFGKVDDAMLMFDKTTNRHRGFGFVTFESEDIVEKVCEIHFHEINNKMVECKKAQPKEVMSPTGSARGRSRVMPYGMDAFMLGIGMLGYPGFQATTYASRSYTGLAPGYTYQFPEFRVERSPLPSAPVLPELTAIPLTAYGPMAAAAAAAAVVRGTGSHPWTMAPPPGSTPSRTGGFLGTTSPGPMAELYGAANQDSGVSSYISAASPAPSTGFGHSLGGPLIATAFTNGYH

Binder	binding signal [enrichment R]
B1	0.725
B2	0.38
B3	0.266
B4	2.83
B5	4.91
B6	0.472
B7	0.49
B8	0.417
B9	5.2
B10	0.342
B11	0.361
B12	0.599
B13	69.1
B14	2.43
B15	2.94
B16	20.2
B17	0.336
B18	24
B19	23.3
B20	2.02
B21	0.383
B22	0.397
